# This is one part of the list. Values without a mark were called inactive. Cut-off read from the data, not from the text of the source: active = inhibition above about 20%; inactive = the rest.
# Biological target: Neuropeptide Y receptor type 1 (Homo sapiens) (UniProt P25929)
# Experiment: NPY-Y1 receptor antagonists, selectivity check, counter-screen for NPY-Y2 antagonist project, cell-based (AID 1256);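 note: cells challenged with NPY then isoproterenol with cAMP sensed through a CNG channel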
# Settings: cell-based NPY-Y1 antagonism counterscreen; at 3.6 µM; hits give high values
# Chain of Neuropeptide Y receptor type 1 (Homo sapiens) (P25929 whole entry, looked up): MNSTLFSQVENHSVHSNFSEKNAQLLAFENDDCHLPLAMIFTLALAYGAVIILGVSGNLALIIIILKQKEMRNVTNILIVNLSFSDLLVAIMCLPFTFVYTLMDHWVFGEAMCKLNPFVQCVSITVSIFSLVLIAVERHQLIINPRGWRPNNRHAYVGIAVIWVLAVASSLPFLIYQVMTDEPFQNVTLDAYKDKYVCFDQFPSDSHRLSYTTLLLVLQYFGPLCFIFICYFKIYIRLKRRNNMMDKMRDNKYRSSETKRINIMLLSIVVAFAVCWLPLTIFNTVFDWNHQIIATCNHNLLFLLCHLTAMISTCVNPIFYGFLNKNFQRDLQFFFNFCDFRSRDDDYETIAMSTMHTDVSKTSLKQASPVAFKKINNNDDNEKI
smiles,measurement,value
O=C(COC(=O)c1ccccc1)Nc1ccc(Cl)cc1C(=O)c1ccccc1,inhibition,17.5%

# Reference: PubChem BioAssay AID1256 (The Scripps Research Institute Molecular Screening Center, 2008)
